Reference: PubChem BioAssay AID463173 (ICCB-Longwood Screening Facility, Harvard Medical School, 2010)
The campaign covered roughly 52,000 compounds. About 4,300 (8.3%) were called active. The sample as a whole holds a higher share of actives than the screen did. Unmarked numbers belong to inactive results. Cut-off read from the data, not from the text of the source: active = survival mostly below about 52% (no sharp cut-off); inactive = mostly above about 56%.

Each compound was assayed on DeltatarO mutant (assay: S. aureus survival, RN4220 and DeltatarO strains – OD600, teichoic acid synthesis inhibitors, primary screen (AID 463173)). Details: S. aureus RN4220 wild type/DeltatarO growth, OD600, 18 h, hits give low values, screened at 18.75 µg/mL (by protocol).

In order of falling survival:
1. CCOc1ccc(-c2nnc(SCC(=O)c3ccc(F)cc3)n2-c2ccccc2)cc1  168%
2. O=C(CCCn1c(=O)c2cccn2c2cccnc21)NCc1ccccc1Br  130%
3. COc1ccc(Br)cc1CNC(=O)CCCn1c(=O)c2cccn2c2cccnc21  106%
4. CCOC(=O)c1ccc(NC(=O)c2nn(C)c3c2COc2ccccc2-3)cc1  106%
5. CCc1ccc(NC(=O)C2CCN(c3nn4c(=O)cc(C)nc4s3)CC2)cc1  101%
6. Cc1ccc(C(=O)CSc2nnc(-c3ccccc3)n2-c2ccccc2)cc1  99%
7. COc1ccc(S(=O)(=O)c2c(Nc3c(C)cccc3C)sc(C(=O)c3ccc(F)cc3)c2N)cc1  98%
8. CCOc1ccc(C(=O)Cn2c(=O)n3nc(CCn4nc(C)cc4C)nc3c3cc(OC)c(OC)cc32)cc1  98%
9. CCc1c(C)nc2cc(-c3cc(OC)cc(OC)c3)nn2c1NCCO  95%
10. Cc1ccc(C(=O)c2cn(CC(=O)NCc3ccccc3)c3nc(C)ccc3c2=O)cc1  95%
11. COc1ccc(OC)c(Nc2c3c(nc4ccccc24)CCC3)c1  94%
12. COc1ccccc1-c1nnc(SCC(=O)OC(C)C)n1-c1ccccc1  92%
13. NC(=O)NC(=O)c1nc2nonc2[nH]c1=O  91%
14. CC(=O)N1c2ccccc2C(=O)C1N1CCN(c2cccc(C(F)(F)F)c2)CC1 (centres undefined)  91%
15. COc1cccc(NC(=O)CSc2nc(=O)n(Cc3ccco3)c3c2CCC3)c1  90%
16. Cc1oc2c(c(C)cc3oc(=O)c(CC(=O)NCc4ccc(F)cc4)c(C)c32)c1C  89%
17. Cc1cccc(OC2CCS(=O)(=O)C2)c1 (centres undefined)  87%
18. CCc1nn2c(=O)cc(COC(=O)c3ccccc3NC(=O)COc3ccc(C)c(C)c3)nc2s1  87%
19. COc1ccc(Cn2c(=O)c3cccnc3n(CC(=O)Nc3c(C)cc(C)cc3C)c2=O)cc1  87%
20. CCn1c(SCC(=O)c2ccccc2)nnc1-c1ccco1  86%
21. Cc1ccc(-c2nnc(SCC(=O)c3ccc(Cl)cc3)n2-c2ccccc2)cc1  85%
22. COc1ccc(C)cc1Nc1c2c(nc3ccccc13)CCC2  85%
23. O=C(CN1C(=O)CCSc2ccccc21)Nc1ccccc1F  85%
24. COc1cccc(C(=O)N2CCCCC2CCN2CCCCC2)c1 (centres undefined)  83%
25. O=c1[nH]c2ccccc2nc1/C=C(\O)c1ccccc1  83%
26. CCOC(=O)c1ccc(CN(Cc2ccccc2C)S(=O)(=O)c2ccc(C(C)(C)C)cc2)cc1  83%
27. CSc1ccc(CCNC(=O)c2ccc(-c3nc(COc4ccc(C)cc4)c(C)o3)cc2)cc1  82%
28. O=C(CCCCn1c(=O)c2ccccc2n(Cc2ccccc2Cl)c1=O)NCc1ccc2c(c1)OCO2  78%
29. Cc1c(Cl)cccc1NC(=O)CCN1C(=O)c2ccccc2Sc2ncccc21  78%
30. Cc1ccc(CNC(=O)c2c(-c3ccc(F)cc3F)noc2C)o1  77%
31. N#CC(C#N)=Cc1cn(CCCOc2ccccc2Cl)c2ccccc12  76%
32. COc1ccccc1CNC(=O)CCCn1c(=O)c2cccn2c2ccccc21  76%
33. FC(F)(F)COc1nc(OCC(F)(F)F)nc(N(c2ccccc2)c2ccccc2)n1  71%
34. CCn1c(SCC(=O)c2ccc([N+](=O)[O-])cc2)nnc1-c1ccc(Cl)cc1  70%
35. CCCCN(CC)C(=O)CCn1c(=O)c2cccn2c2cccnc21  70%
36. O=C(CSc1nnc(-c2ccc(Br)cc2)n1-c1ccccc1)c1ccccc1  69%
37. Fc1ccc(Nc2c3c(nc4ccccc24)CCC3)cc1  69%
38. Cc1ccccc1CNC(=O)CCCn1c(=O)c2cccn2c2ccccc21  68%
39. CCCCNC(=O)CSc1nc(-c2ccc(OC)cc2)cc(C(F)(F)F)n1  66%
40. CN(C)CCNC(=O)CCCn1c(=O)c2cccn2c2ccccc21  64%
41. O=C(CN1C(=O)COc2ccc(S(=O)(=O)N3CCCCC3)cc21)NCc1ccc(Cl)cc1  64%
42. O=C(c1ccccc1)N1c2nc(-c3ccco3)nn2C2(CCCCC2)[C@@H]2CCCC[C@@H]21  62%
43. CCN1C(=O)c2ccccc2S(=O)(=O)c2ccc(C(=O)NCc3ccc(C)cc3)cc21  61%
44. Cc1ccc(C)c(S(=O)(=O)c2nnn3c2nc(N2CCCCC2)c2sccc23)c1  60%
45. COc1ccc(C2=C(C)C(=NCCCN3CCN(c4cc(Cl)ccc4C)CC3)NS2(=O)=O)cc1  59%
46. COc1ccc(Nc2c3c(nc4ccccc24)CCC3)cc1Cl  59%
47. Cn1c(SCC(=O)c2ccc(F)cc2)nnc1-c1ccccc1Br  57%
48. O=C(c1ccc(F)cc1)N1c2nc(-c3ccco3)nn2C2(CCCCC2)[C@@H]2CCCC[C@@H]21  53%

With `O=c1[nH]c2nonc2nc1/C=C(\O)c1ccccc1` the survival was 15% (active).
In the case of `COc1ccccc1-c1nnc(SCC(=O)c2ccc(F)cc2)n1-c1ccccc1`, the survival is reported as 6% (active).
For `CCn1c(SCC(=O)c2ccccc2)nnc1-c1cccc(Cl)c1`, the survival was 39% (active).
With `O=C(CSc1nnc(-c2ccccc2Br)n1-c1ccccc1)c1ccc(F)cc1` the survival was 17% (active).
In the case of `COc1ccccc1-c1nnc(SCC(=O)c2ccc(Cl)cc2)n1-c1ccccc1`, the survival is reported as 1% (active).
For `Cc1ccc(C(=O)N2c3nc(-c4ccco4)nn3C3(CCCCC3)[C@@H]3CCCC[C@@H]32)cc1`, the survival was 59% (active).
For `Cc1ccc(Nc2c3c(nc4ccccc24)CCC3)cc1F`, the survival was 2% (active).
For `Cc1ccc2nc3c(c(Nc4ccc(C)c(C)c4)c2c1)CCC3`, the survival was 38% (active).
With `O=C(CCCn1c(=O)c2cccn2c2ccccc21)NCc1ccccc1Br` the survival was 43% (active).
`CCCCN(CC)C(=O)CCCn1c(=O)c2cccn2c2ccccc21` was tested, and the survival was 49% (active).
In the case of `COc1ccc(Br)cc1CNC(=O)CCCn1c(=O)c2cccn2c2ccccc21`, the survival is reported as 39% (active).
